Data: PubChem BioAssay
Measured potencies and affinities stand elsewhere. Results filed as inconclusive are left out. Activity calls are given as the source filed them. Unless noted, no rule for the calls is given here.

Tests used:
[1] = CMV-driven luciferase expression suppression in HEK293 – cell-based, luminescence, dry powder, counter-screen for Pax8 inhibitor project, dose response (AID 743020;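 active = signal-lowering compounds whose fitted half-maximal concentration is at or below twice the top tested dose in every run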;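 also: HEK293 cells stably expressing the CMV luciferase reporter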)
[2] = general cell-killing toxicity readout – plate reader, dry powder samples, cytotoxicity control for PAX8 inhibitor project, dose response (AID 743021)
[3] = IGROV1 cell killing – plate reader, dry powder samples, PAX8 inhibitor project, dose response (AID 743043);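 also: more negative means fewer viable cells or more cytotoxicity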
[4] = OVCAR-3 cell viability loss – plate reader, dry powder samples, PAX8 inhibitor project, dose response (AID 743044); conditions: max activity: at 35 µM, stronger effect = lower value unless noted
[5] = toxicity toward immortalized ovarian surface epithelium – cell-based, plate reader, dry powder samples, cytotoxicity control for PAX8 inhibitor project, dose response (AID 743045);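 also: 0% = neutral control median and -100% = positive control median; more negative values mean more cell killing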
[6] = A2780 cell killing – plate reader, dry powder samples, cytotoxicity control, dose response (AID 743046);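 also: 0% = neutral control wells and -100% = cytotoxic reference compound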
[7] = OVCAR8 cell viability loss – plate reader, dry powder samples, PAX8 project, dose response (AID 743197)
[8] = toxicity toward HepG2 liver cells – cell-based, plate reader, cherry-pick, antagonist series, cytotoxicity control, dose response (AID 743416);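 also: 0% = neutral control wells and -100% = positive control wells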

Measured: max activity

O=C(Nc1cccc(NC(=O)c2cccs2)c1)c1ccc([N+](=O)[O-])o1
inactive: [1] | [2]

CCc1cc(-c2n[nH]c(C)c2-c2nc3ccccc3n2C)c(O)cc1O
inactive: [1] | [2]

C[C@@H]1CN([C@@H](C)CO)C(=O)Cc2cc(NC(=O)CCC(F)(F)F)ccc2O[C@H]1CN(C)Cc1ccc(-c2ccccc2)cc1
inactive: [1] | [2] | [3] | [4] -2.75% [at 16 µM, stronger effect = lower value] | [5] | [6] | [7]

CCOc1ccc(NC(=O)Nc2cc(OCC(F)(F)F)cc(OCC(F)(F)F)c2)cc1
inactive: [1] | [2]

Cc1ccc(NC(=O)CN(C)C(=O)Cn2ncc(Cl)c(Cl)c2=O)cc1
inactive: [1] | [2]

COc1ccc(-c2nc3c(c(SCC(=O)Nc4cccc(O)c4)n2)Cc2c(CO)cnc(C)c2O3)cc1
inactive: [1] | [2]

O=S(=O)(c1ccccc1F)N1CC[C@@H]2[C@@H](CO)Nc3ccc(C4=CCCCC4)cc3[C@@H]21
inactive: [1] | [2] | [3] | [4] 10.3% [at 4.2 µM, stronger effect = lower value] | [5] | [6] | [7]

Nc1nnnn1/N=C/C(Br)=C/c1ccccc1
inactive: [1] | [2]

Cc1noc(C)c1S(=O)(=O)N(C)C[C@@H]1OCCCC[C@H](C)Oc2ccc(NS(=O)(=O)c3ccc(Cl)cc3)cc2C(=O)N([C@H](C)CO)C[C@@H]1C
inactive: [1] | [2] | [3] | [4] -11.5% [at 0.5 µM, stronger effect = lower value] | [5] | [6] | [7]

COc1cccc2c1C(=O)c1c(O)c3c(c(O)c1C2=O)CC(O)(C(=O)CO)CC3OC1CC(N(C)C)C(O)C(C)O1 (stereo not drawn)
inactive: [1] | [2]

CCN(CC)S(=O)(=O)c1cc(NC(=O)Cn2ncc(Cl)c(Cl)c2=O)ccc1C
inactive: [1] | [2]

O=C(C[C@H]1CC[C@H]2[C@@H](COC[C@@H](O)CN2Cc2ccc(Oc3ccccc3)cc2)O1)N1CCCCC1
inactive: [1] | [2] | [3] | [4] 35% | [5] | [6] | [7]

COc1ccc(/C=N/NC(=O)c2[nH]c3ccc(Br)cc3c2-c2ccccc2)cc1
inactive: [1] | [2]

COC(=O)[C@]12CCCCC=C1N(Cc1ccc(Cl)cc1Cl)C(=O)[C@H](CC(=O)N1CCN(C(=O)c3ccco3)CC1)C2
inactive: [1] | [2]

O=C(c1cc([N+](=O)[O-])ccc1N1CCOCC1)N1CCN(c2ccccc2)CC1
inactive: [1] | [2]

C[C@H](CO)N1C[C@H](C)[C@@H](CN(C)S(=O)(=O)c2ccc(Cl)cc2)OCCCC[C@H](C)Oc2ccc(NS(=O)(=O)c3ccc(Cl)cc3)cc2C1=O
inactive: [1] | [2] | [3] | [4] -14.4% [at 8 µM, stronger effect = lower value] | [5] | [6] | [7]

CCOC(=O)Nc1ccc2c(c1)N(C(=O)CCN(CC)CC)c1ccccc1S2=O (stereo not drawn)
inactive: [1] | [2]

C[C@@H]1CCCCO[C@@H](CN(C)Cc2ccc(C(F)(F)F)cc2)[C@@H](C)CN([C@@H](C)CO)C(=O)c2cc(NS(=O)(=O)c3ccccc3)ccc2O1
inactive: [1] | [2] | [3] | [4] 24.1% [at 0.26 µM, stronger effect = lower value] | [5] | [6]

COc1ccc(F)cc1-c1cc(NC=O)c2ncc(-c3cc(OC)c(OC)c(OC)c3)n2c1
inactive: [1] | [2]

C=C(C)c1nc(Oc2ccccc2)nc(Oc2ccccc2)n1
inactive: [1] | [2]

CCCNC(=O)Nc1ccc2c(c1)OC[C@H](C)N(Cc1ccc(-c3ccccn3)cc1)C[C@@H](C)[C@@H](OC)CN(C)C2=O
inactive: [1] | [2] | [3] | [4] 60.3% | [5] | [6]

C[C@@H]1CN([C@H](C)CO)C(=O)Cc2cc(NC(=O)Nc3ccc(F)cc3)ccc2O[C@H]1CN(C)Cc1ccc(Cl)c(Cl)c1
inactive: [1] | [2] | [3] | [4] 19.8% [at 0.5 µM, stronger effect = lower value] | [5] | [6] | [7]

COc1ccc(NC(=O)Nc2ccc3c(c2)CC(=O)N([C@H](C)CO)C[C@@H](C)[C@@H](CN(C)Cc2ccc(Oc4ccccc4)cc2)O3)cc1
inactive: [1] | [2] | [3] | [4] -8.95% [at 16 µM, stronger effect = lower value] | [5] | [6] | [7]

C[C@H](CO)N1C[C@H](C)[C@H](CN(C)S(=O)(=O)c2ccc(Cl)cc2)OCCCC[C@H](C)Oc2ccc(NS(=O)(=O)c3ccc(F)cc3)cc2C1=O
inactive: [1] | [2] | [3] | [4] 20.8% | [5] | [7]

C[C@@H]1CCCCO[C@H](CN(C)Cc2ccc(C(F)(F)F)cc2)[C@H](C)CN([C@H](C)CO)C(=O)c2cc(NS(=O)(=O)c3cccs3)ccc2O1
inactive: [1] | [2] | [3] | [4] 29.1% [at 0.26 µM, stronger effect = lower value] | [5] | [6] | [7]

Cc1noc(C)c1S(=O)(=O)N(C)C[C@H]1OCCCC[C@@H](C)Oc2ccc(NS(=O)(=O)c3ccc(Cl)cc3)cc2C(=O)N([C@@H](C)CO)C[C@@H]1C
inactive: [1] | [2] | [3] | [5]

C[C@@H]1CN([C@H](C)CO)C(=O)c2cc(NS(=O)(=O)c3ccc(Cl)cc3)ccc2O[C@@H](C)CCCCO[C@@H]1CN(C)Cc1ccccc1
inactive: [1] | [3] | [4] 22% [at 1 µM, stronger effect = lower value] | [5] | [6] | [7]

CCCC(=O)NC(c1ccc(C(C)C)cc1)c1ccc2cccnc2c1O (stereo not drawn)
inactive: [2]

C[C@H]1CN([C@@H](C)CO)C(=O)Cc2cc(NC(=O)NC3CCCCC3)ccc2O[C@H]1CN(C)S(=O)(=O)c1ccc(Cl)cc1
inactive: [1] | [2] | [3] | [5] | [6] | [7]

C[C@@H]1CN([C@@H](C)CO)C(=O)Cc2cc(NC(=O)NC3CCCCC3)ccc2O[C@@H]1CN(C)Cc1ccc(-c2ccccc2)cc1
inactive: [1] | [2] | [3] | [4] 0% [stronger effect = lower value] | [5] | [7]

COc1ccc(-c2ccc(C3[C@@H]4CN(C(=O)Nc5cccc(F)c5)C[C@H]3N4)cc2)cc1 (stereo partly drawn)
inactive: [1] | [5] | [6]

Oc1cccc2cc(Nc3ccccc3)cnc12
inactive: [2]

Cc1cc(C2=NNC(=NC3CC3)SC2)c(C)n1-c1ccccc1F
inactive: [2]

COc1cc(C2C3=C(COC3=O)Oc3cc4c(cc32)OCO4)cc(OC)c1O (stereo not drawn)
inactive: [2]

CCN(CC(=O)Nc1c(F)cccc1F)C(=O)c1cc(S(=O)(=O)N(C)C)ccc1N1CCCC1
inactive: [1] | [2] | [4] | [5] | [6]

O=C1CN(C(=O)Cn2ncc(Cl)c(Cl)c2=O)c2ccccc2N1
inactive: [2]

Cc1ccsc1/C=N/Nc1cccc(C(=O)O)c1
inactive: [1] | [2] | [8]

C[C@H](CO)N1C[C@H](C)[C@H](CN(C)Cc2ccc(C(F)(F)F)cc2)OCCCC[C@H](C)Oc2ccc(NS(=O)(=O)c3ccccc3)cc2C1=O
inactive: [1] | [5] | [6]

C[C@@H]1CN([C@@H](C)CO)C(=O)Cc2cc(NS(=O)(=O)c3ccc(Cl)cc3)ccc2O[C@H]1CN(C)Cc1ccc(Oc2ccccc2)cc1
inactive: [1] | [2] | [5] | [6]

Cc1c(Nc2cc(Cl)c3nonc3c2[N+](=O)[O-])c(=O)n(-c2ccccc2)n1C
inactive: [2]

C=C1C(=O)C2=CC1CCC(=O)C1(C)CCC(OC(C)=O)C(C)(C)C1CC2O (stereo not drawn)
inactive: [2]

CCC(=O)NC(c1ccc(C)cc1)c1ccc2cccnc2c1O (stereo not drawn)
inactive: [2]

CCCn1c(C)cc(C(=O)CN2C(=O)c3ccccc3S2(=O)=O)c1C
inactive: [1] | [2] | [3] | [4] | [6] | [8]

COc1ccc(S(=O)(=O)Nc2ccc3c(c2)C(=O)N([C@@H](C)CO)C[C@H](C)[C@@H](CN(C)Cc2ccc(C(F)(F)F)cc2)OCCCC[C@H](C)O3)cc1
inactive: [1] | [2] | [5] | [6]

C[C@H]1CCCCO[C@H](CN(C)Cc2ccc(C(F)(F)F)cc2)[C@@H](C)CN([C@@H](C)CO)C(=O)c2cc(NC(=O)c3ccccc3)ccc2O1
inactive: [1] | [2] | [5] | [6] | [7]

C[C@@H]1CCCCO[C@@H](CN(C)C(=O)Nc2cccc3ccccc23)[C@H](C)CN([C@H](C)CO)C(=O)c2cc(NS(=O)(=O)c3ccc(F)cc3)ccc2O1
inactive: [1] | [2] | [4] 12.2% [at 0.26 µM, stronger effect = lower value] | [5] | [6]

Cc1ccc(S(=O)(=O)Nc2ccc3c(c2)CC(=O)N([C@H](C)CO)C[C@H](C)[C@H](CN(C)S(=O)(=O)c2ccc(F)cc2)O3)cc1
inactive: [1] | [2] | [3] | [5] | [6] | [7]

Cc1ccc(S(=O)(=O)N(C)C[C@H]2Oc3cc(C#Cc4ccncc4)ccc3S(=O)(=O)N([C@@H](C)CO)C[C@@H]2C)cc1
inactive: [1] | [2] | [3] | [5] | [6]

Cc1nc2sc(C(c3ccco3)N3CCN(C(c4ccccc4)c4ccccc4)CC3)c(O)n2n1 (stereo not drawn)
inactive: [1] | [2] | [5] | [6]

C[C@@H]1CN([C@@H](C)CO)C(=O)c2cc(NC(=O)c3ccccc3)ccc2O[C@@H](C)CCCCO[C@@H]1CN(C)Cc1ccc(C(F)(F)F)cc1
inactive: [1] | [2] | [3] | [5] | [6]

Cc1ccccc1CNC(=O)C1CCCN(c2nnc(C)c3c(C)n(-c4ccccc4)nc23)C1 (stereo not drawn)
inactive: [1] | [2] | [6]
